A549 tox: Nrf2 qHTS screen for inhibitors: counterscreen for cytotoxicity | A549 ARE-Fluc cells, CellTiter-Fluor viability, 18-24 h | Potency, µM (highest dose often 46 µM), without a hit: at the highest dose activity change, negative = cytotoxicity, hits mostly inhibitors | 390,000 tested, 0.16% active | AID 504648, 2011; also: % is scaled to controls: 0 for no effect and ±100 for the full control effect
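A549 ARE-Fluc cells in 5% FBS OPTI-MEM, 5000 cells/well, rested 2 h then exposed to compounds in concentration-response for 18-24 h at 37 °C. Viability by CellTiter-Fluor fluorescence (Ex 405/Em 525) after 30 min; luciferase luminescence (BugLite, 15 min, RT) read afterwards.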
Nrf2 activator: qHTS of Nrf2 Activators; AREc32 ARE-luciferase reporter (MCF7-derived line), luminescence, 24 h; Potency, µM (titrated, usually from 46.1 µM), for the others: at the highest dose activation, hits mostly activators; 410,000 tested, 0.31% active; AID 624171, 2012; also: % of control where 0% means no effect; nearly all actives have a fitted effect of over 65% in size
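AREc32 cells carrying an ARE-driven firefly luciferase, 1000 cells/well in OPTI-MEM with 5% FBS, dosed after overnight attachment and incubated 24 hr at 37 deg C. Steady-Glo luminescence read after 30 min at RT.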
HepG2 tox: qHTS for Inhibitors of TGF-b: Cytotox Counterscreen; HepG2 CAGA-GFP viability, ATP luminescence, 18 h; Potency, µM (top dose mostly 46.1 µM), without a hit: at the highest dose activity change, negative = cytotoxicity, most hits filed as cytotoxic; 410,000 tested, 0.76% active; AID 588856, 2011
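CellTiter-Glo luminescence gave cytotoxicity after 18 hours at 37 degrees C. The cells were HepG2 CAGA-GFP in 1% FBS DMEM, stimulated with 500 pg/mL TGF-beta after compound addition. %Activity was normalised to no-cell wells (complete cell-killing) and DMSO (no toxicity), and curves were fitted and classified.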
TGFb SMAD3 inh: qHTS for Inhibitors of TGF-b | AID 588855, 2011 | 410,000 tested, 1.2% active | HepG2 CAGA-GFP TGF-b/SMAD3 reporter, GFP fluorescence, 18 h; TGF-beta stimulated, 500 pg/mL final | Potency, µM (top dose mostly 46.1 µM), inactives show top-dose activity, negative = inhibition, most hits filed as inhibitors; also: % is scaled to controls: 0 for no effect and ±100 for the full control effect; nearly all actives have a fitted effect of over 65% in size
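Inhibition of TGF-beta-driven CAGA-GFP reporter expression in HEPG2 cells is measured by cellular GFP fluorescence after 18 h stimulation with 500 pg/mL recombinant TGF-beta in 1% FBS medium at 37 degrees C.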
Nrf2 inh: Nrf2 qHTS screen for inhibitors. 360,000 tested, 2.1% active. Potency, µM (titrated, usually from 46 µM), without a hit: at the highest dose activity change, negative = inhibition, hits mostly inhibitors. AID 504444, 2011. A549 ARE-Fluc reporter, luciferase luminescence, 18-24 h; also: % is scaled to controls: 0 for no effect and ±100 for the full control effect; nearly all actives have a fitted effect of over 60% in size
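A549 ARE_Fluc cells (5000/well, 5% FBS OPTI-MEM) pre-incubated 2 h, then treated with compounds 18-24 h at 37C/5% CO2 in concentration-response. CellTiter-Fluor viability read first; BugLite luciferase luminescence after 15 min at room temperature gives Nrf2 activity.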
An asterisk follows results filed as active; ? = inconclusive; · = no result given; [ ] = dose if it differs, or a comment. Hits are enriched below; roughly 3.6% of the tested compounds scored in any of these assays. Calls follow the shape of the dose curve; as a rule, active = well fitted curve in the direction sought with a large enough effect; inconclusive = small, poorly fitted or top-dose-only effect, or another doubt; inactive = no such curve, though single readings can be large; an effect the other way counts as inactive or inconclusive. Potency is read from the fitted curve at half-maximal effect.

SMILES	A549 tox	Nrf2 activator	HepG2 tox	TGFb SMAD3 inh	Nrf2 inh
Cc1cccc(OCCc2nnc(N)s2)c1C	-11%	0%	-11%	20µM*	-15%
Nc1[nH]c2cc([N+](=O)[O-])ccc2c1-c1ccccn1	13µM*	3%	-37%	-1%	-24%
N#Cc1ccc(CN2CCN(C(=O)CNC(=O)Cc3cccc4ccccc34)CC2)cc1	-14%	0%	-7%	-21%	5.8µM*
CCC(C(=O)NCCC(C)C)n1ccc2cc(S(=O)(=O)N3CCCCC3)ccc21 (stereo unspecified)	-19%	0%	-20%	?	13µM*
CN(C(=O)CSc1nc2ccc(NC(=O)c3cccc(F)c3)cc2s1)c1ccccc1	-7%	0%	-23%	-35%	21µM*
COc1ccccc1NS(=O)(=O)c1cccc(C(=O)NN)c1	-26%	0%	-17%	0%	-28%
C=C(C)CNC(=S)NN=C1c2ccccc2-c2ccccc21	-6%	8%	-44%	-14%	?
NS(=O)(=O)c1ccc(CCNC(=O)CN2CCN(c3ccc(F)cc3)CC2)cc1	-11%	0%	1%	?	16µM*
Oc1[nH]c2ccc(Br)cc2c1N=Nc1ccc(C(F)(F)F)cn1	?	10%	-5%	-14%	?
COc1cc2cc(C(=O)N3CCOCC3)cc(-c3ccc(C)cc3)c2cc1OC	?	0%	-29%	?	18µM*
COc1ccccc1CNC(=O)c1ccc(N2CCCC2)c(NC(=O)NCc2ccc(C)cc2)c1	-7%	0%	-17%	?	·
CCN(CC)S(=O)(=O)c1cccc(C(=O)OCC(=O)C23CC4CC(CC(C4)C2)C3)c1	1%	-1%	0%	3%	?
COc1ccccc1C(=O)NNC(=O)c1cccc(Br)c1	16%	6.3µM*	-17%	1%	?
Cc1ccn2cc(-c3ccc(O)c(O)c3)nc2c1	-9%	7%	-66%	11µM*	7%
O=C(N/N=C1\C/C(=N\NC(=O)c2ccncc2)c2ccccc21)c1ccncc1	?	?	-32%	-16%	7.3µM*
CC12CCC(C(=O)Nc3ccc(Br)cn3)(OC1=O)C2(C)C (stereo unspecified)	3%	0%	4.5µM*	0%	4%
COc1ccccc1-c1nnc(NC(=O)CCS(=O)(=O)c2ccc(F)cc2)o1	·	22µM*	-41%	?	·
Cc1oc(-c2ccccc2Cl)nc1Cn1c(SCc2cccc(F)c2)nc2cccnc21	-22%	-1%	-45%	?	?
COc1ccc(CCC(=O)Nc2ccc(S(=O)(=O)NC3=NCCCCC3)cc2)cc1	·	-1%	3%	-1%	·
O=C(Nc1cnn(Cc2ccc(F)cc2)c1)C(c1ccccc1)c1ccccc1	-10%	0%	-5%	13µM*	6%
Cc1cc(N/N=C/c2ccc(O)c(C)c2O)nc(-c2ccccc2O)n1	?	-2%	11µM*	?	?
COc1ccc(NC(=O)c2noc3c2CSc2ccccc2-3)cc1Cl	-6%	5%	-32%	-1%	?
CCN1/C(=C2/SC(=S)N(C)C2=O)C=Cc2cc(C)ccc21	5%	0%	9%	14%	7%
Cc1csc(=O)n1CCC(=O)OCc1nnc(-c2ccccc2)o1	-1%	7%	-16%	-4%	?
Cc1nc(NC(=O)/C=C/c2ccccc2)n[nH]1	-13%	7.1µM*	16%	13µM*	-2%
SMILES	A549 tox	Nrf2 activator	HepG2 tox	TGFb SMAD3 inh	Nrf2 inh
CCOC(=O)C1C(=O)CC(C)(O)C(C(=O)OCC)C1c1ccc(Br)cc1 (stereo unspecified)	-6%	-1%	-26%	-10%	-10%
NS(=O)(=O)c1ccc(NC(=O)c2ccc(F)cc2F)c(NC(=O)c2ccc(F)cc2F)c1	0%	0%	6%	1%	5%
CCN(CC)CCN1CCN(c2cncc(-c3ccc4ccccc4c3)n2)CC1	·	-1%[9.22 µM]	13µM*	?	·
CC(C)N1CCC2(CC1)N=C(c1ccc3c(c1)OCO3)CC(c1cc(Cl)ccc1O)N2 (stereo unspecified)	15%	?	11µM*	?	·
O=C1OC(/C(=C\Nc2ccc(F)cc2F)[N+](=O)[O-])c2ccccc21 (stereo unspecified)	-22%	?	-8%	3%	?
Cc1ccc2sc(N(Cc3cccnc3)C(=O)CCS(=O)(=O)c3ccccc3)nc2c1C	13%	5%	-40%	0%	·
CCOC(=O)c1c(-c2ccc(C)cc2)csc1NC(=O)c1ccc(N2C(=O)CCC2=O)cc1	3%	2%	-12%	-3%	-11%
Brc1ccc(-c2csc(/N=C/N3CCCC3)n2)cc1	-9%	2%	-17%	-2%	12µM*
COc1cccc(-c2nc(NC(C)C)c3ccccc3n2)c1O	·	0%	-55%	?	?
Cc1ccc2nc(N(CCCN(C)C)C(=O)c3cc(-c4cccs4)nc4ccccc34)sc2c1	?	-2%	11µM*	16µM*	?
CCc1cc[n+](C2=C([O-])c3ccccc3C(=O)/C2=N\S(=O)(=O)c2cccs2)cc1	?	-2%	3.5µM*	2.8µM*	18µM*
CC1(C)CC(=O)C2=C(C1)NC(SCC(=O)Nc1ccccc1)=C(C#N)C2c1ccco1 (stereo unspecified)	-23%	5%	-29%	-8%	?
COc1cc(OC)c(C2N(c3cc(C)on3)C(=O)C3CCCN32)cc1OC (stereo unspecified)	-2%	0%	0%	-6%	18%
CCN(C(=O)Cn1c(=O)n(CC2CCC(C(=O)NC)CC2)c(=O)c2sccc21)c1ccccc1 (stereo unspecified)	8%	1%	0%	-1%	?
O=C(CCCn1c2ccccc2c(=O)c2ccccc21)Nc1cccc(Cl)c1	-7%	-2%	-30%	13µM*	?
CCCCOC(=O)c1c(C)oc2ccc(NS(=O)(=O)c3ccc4c5c(cccc35)C(=O)N4)cc12	-3%	5%	-18%	14µM*	?
N#C/C(=C/c1ccc(Sc2nc3ccccc3[nH]2)o1)c1cccc(Br)c1	?	6%	0%	23%	16µM*
Cc1ccc(-n2nc3c(N4CCC(C(=O)NCc5ccccc5C)CC4)nnc(C)c3c2C)cc1	?	10%	-95%	18µM*	?
COc1ccc(/C=N/OCC(=O)Nc2cc(C)on2)cc1OC	-3%	0%	20%	0%	1%
COc1ccc(NC(=O)CSc2nc3sc(C)cc3c(=O)n2C)cc1	-16%	0%	-8%	-1%	-8%
COc1cc2c(cc1OC)C(c1ccc(-c3cc(Cl)ccc3Cl)o1)=NCC2	?	-1%	-32%	0%	16µM*

Assay outcomes: PubChem BioAssay, National Center for Advancing Translational Sciences (NCATS)
